Only some compounds are listed: those with a hit (about 7.1% of all), similar ones and a draw of the others.
ELG1 genotox: inducers of genotoxicity in HEK293T ELG1-luciferase cells; HEK293T ELG1-luciferase reporter, luminescence, 16 h; Potency, µM (titrated, usually from 46 µM), for inactives: top-dose activity change, positive = activation, actives largely listed as activators; 330,000 compounds, 1.3% hits; AID 504466; note: % of control where 0% means no effect; nearly all actives have a fitted effect of over 60% in size
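DMSO vehicle served as control against compound-treated ELG1-luciferase HEK293T cells; exposure lasted 16 hr at 37 °C and 5% CO2, followed by ONE-Glo luminescence detection after 30 min.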
MCF10A rereplic: induces DNA re-replication in MCF 10a normal breast cells. Potency, µM (doses to about 46.1 µM), for inactives: at the top dose activity, positive = re-replication, hits mostly activators. 350,000 compounds, 2.9% hits. MCF 10A DNA re-replication, Hoechst nuclear intensity, 48 h; note: % of control where 0% means no effect; nearly all actives have a fitted effect of over 50% in size
A-T KAP1 phos: candidate therapy for ataxia-telangiectasia. F2112 A-T fibroblasts, KAP-1 phosphorylation AlphaLISA; neocarzinostatin DNA damage 30 min before lysis. 320,000 compounds, 0.19% hits. Potency, µM (doses to about 57.5 µM), for the others: at the highest dose activation, hits mostly activators; note: % of control where 0% means no effect; nearly all actives have a fitted effect of over 45% in size
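ATM-like activity read as KAP-1 phosphorylation via AlphaLISA donor/acceptor antibody pairs after lysis and 6 hr at 25C. Cells were ATM-null patient fibroblasts (F2112, hTERT), dosed 60 min, then exposed to the DSB inducer NCS for 30 min.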
SW480 rereplic: inducers of DNA re-replication in SW480 colon cancer cells. SW480 DNA re-replication, Hoechst DNA content imaging, 48 h. 340,000 compounds, 1.8% hits. AID 624297. Potency, µM (titrated, usually from 46.1 µM), for inactives: at the top dose re-replication activation, hits mostly activators; note: % of control where 0% means no effect; nearly all actives have a fitted effect of over 55% in size
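Quantitative HTS format with DMSO vehicle controls; 48 hr drug incubation at 37 C, then 40 min Hoechst staining and scanning imager measurement at 405 nm excitation.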
p53 reactivator: restores transcriptional activity of mutant p53. H1299 p53-A138V BP100-luciferase reporter, luminescence, 24 h. Potency, µM (series often up to 92.2 µM), inactives show at the highest dose activity change, positive = activation, usual class: activators. 320,000 compounds, 0.063% hits. AID 504706; note: % of control where 0% means no effect; nearly all actives have a fitted effect of over 45% in size
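p53-null H1299 cells stably carrying temperature-sensitive p53-A138V and a BP100-luciferase reporter were pinned with compounds (4-point, 1:5 series) and held 24 hrs at 37 deg C. Luminescence was read 10 min after detection reagent.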
ELG1 DNA repair: inhibitors of ELG1-dependent DNA repair in HEK293T cells; HEK293T ELG1-luciferase reporter, luminescence, 16 h; DNA damage induced by 5-fluorouridine; Potency, µM (series often up to 46.1 µM), without a hit: at the top dose activity change, negative = inhibition, most hits filed as inhibitors; 330,000 compounds, 2.3% hits; note: % is set by controls: 0 for no effect and ±100 for the full control effect; nearly all actives have a fitted effect of over 55% in size
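Luminescence from the luciferase reporter, measured 30 min after ONE-Glo reagent at room temperature, was the read-out. Beforehand, 2,000 cells per well were exposed for 16 hr at 37 °C to 5-fluorouridine together with compound or vehicle.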
An asterisk follows results filed as active; ? = inconclusive; . = not tested or not shown; [ ] = another dose, or the depositor's remark. Calls come from the whole dose curve; as a rule, active = well fitted curve in the direction sought with a large enough effect; inconclusive = small, poorly fitted or top-dose-only effect, or another doubt; inactive = no such curve, though single readings can be large; an effect the other way counts as inactive or inconclusive. Potency is the fitted concentration of half-maximal effect.

SMILES	ELG1 genotox	MCF10A rereplic	A-T KAP1 phos	SW480 rereplic	p53 reactivator	ELG1 DNA repair
O=[N+]([O-])c1cccc(-c2cn3ccccc3n2)c1	1%	3%	0%	-31%	0%	-6%
CN(C(=O)CSC1=NCCS1)c1ccccc1	-1%	8%	.	1%	14%	-3%
COc1ccc2c(c1)CCc1c(C(=O)NCC(C)C)noc1-2	13µM*	9%	7%	8%	19%	?
O=C(CC(O)CCc1ccccc1)c1ccc(O)cc1 (stereo unspecified)	11%	0%	2%	-8%	17%	?
CCCCN(C(=O)c1cccc(S(=O)(=O)N(CC)c2ccccc2)c1)c1c(N)n(CCCC)c(=O)[nH]c1=O	.	1%	.	-12%	.	.
COc1ccc(S(=O)(=O)N2CCN(C(=O)CCCN3C(=O)NC4(CCCC4)C3=O)CC2)cc1	0%	?	10%	?	-1%	4%
Clc1ccc2[nH]c(-c3ccccc3)cc2c1	?	3%	13%	9%	?	?
O=C(Nc1nnc(SCCC2OCCO2)s1)C1CC(=O)N(c2ccc(F)cc2)C1 (stereo unspecified)	2%	6%	24%	5%	-8%	1%
COc1ccc(C(NC(=O)c2ccco2)c2ccc(OC)c(OC)c2)cc1 (stereo unspecified)	-7%	26%	-2%	0%	0%	-2%
COC(=O)NCCOc1nc(N(C)C)nc(N(C)C)n1	1%	25%	2%	-4%	-3%	?
Oc1ccc(C2C=C(c3ccc(F)cc3)Nc3ncnn32)cc1 (stereo unspecified)	7%	8%	3%	10µM*	5%	9%
COC(=O)c1ccc(NC(=O)CSC2=NCCN2)cc1	0%	15µM*	-1%	?	-29%	-17%
CN1CCN(C(=O)CCCOc2cc(=O)n(C)c3ccccc23)CC1	?	3%	0%	-4%	-3%	?
CCOC(=O)CNC(=O)c1sc2ncnc(N3CCc4ccccc4C3)c2c1C	-14%	?	-1%	?	-5%	18µM*
O=C(COC(=O)c1cccc(Br)c1)NC(=O)NC1CCCC1	1%	0.46µM*	0%	-43%	-3%	20%
C[C@H]1CN([C@@H](C)CO)C(=O)c2cc(NC(=O)C3CCCCC3)ccc2O[C@H]1CN(C)C(=O)Nc1ccc2c(c1)OCO2	1%	0%	0%	-9%	3%	1.3µM*
COCCN1C(=O)c2ccc(C(=O)Nc3nccs3)cc2C1=O	-1%	?	-1%	1.2µM*	-1%	-2%
COc1cccc(CN(C)C(=O)/C=C/c2ccc(S(=O)(=O)N3CCCCCC3)cc2)c1	-19%	9%	-1%	4%	-19%	?
C/C(=N\NC(=O)c1ccccc1OCCOc1ccccc1)c1ccccc1F	-10%	?	-1%	-128%	3%	18µM*
Cc1nnc(NC(=O)c2ccc(S(=O)(=O)N3CC(C)OC(C)C3)cc2)o1 (stereo unspecified)	-5%	13%	16%	1%	-11%	5%
Cc1nc(Nc2nc(CSc3ccc(Cl)cc3)cc(=O)[nH]2)nc2ccccc12	10%	12%	-4%	?	-9%	-12%
COc1ccc(OC)c(NC(=S)N2c3ccccc3CC2C)c1 (stereo unspecified)	-10%	?	-8%	5%	-11%	18µM*
Cc1oc(-c2ccccc2Cl)nc1CS(=O)CC(=O)NC1CC1 (stereo unspecified)	5%	14%	-14%	4%	3%	4%
COc1ccc(OC)c(/C=C2\S/C(=N/NC(=O)c3ccc4ccccc4c3)NC2=O)c1	-1%	16µM*	-3%	2%	-11%	-3%
O=C(O)c1ccccc1C(=O)c1cccc2c(Br)cccc12	.	10%	.	4%	.	.
SMILES	ELG1 genotox	MCF10A rereplic	A-T KAP1 phos	SW480 rereplic	p53 reactivator	ELG1 DNA repair
O=C(c1cc(-c2cccc(Cl)c2)on1)N1CCCC1	18µM*	2%	0%	-5%	?	?
COc1cc([N+](=O)[O-])cc(/C=N/NC(=O)c2cncc(Br)c2)c1O	5%	?	2%	24%	13%	23µM*
O=C(CC(C(=O)O)c1ccccc1)c1cccs1 (stereo unspecified)	-2%	0%	5%	-9%	-2%	16%
N=C1C(=O)OCC1c1ccccc1NC(=O)Nc1ccccc1 (stereo unspecified)	-6%	2%	1%	-5%	-3%	0%
CC(=O)c1sc(NC(=O)c2cc(-c3ccccc3)nn2-c2ccccc2)nc1C	-15%	?	-7%	4%	-2%	15µM*
COC(=O)[C@H]1[C@H]2CC3c4[nH]c5ccccc5c4CCN3C[C@@H]2CC[C@@H]1O (stereo partly specified)	.	-2%[20.6 µM]	.	-8%	.	.
O=C(/C=C/c1ccc(S(=O)(=O)N2CCOCC2)cc1)Nc1ccc(F)c(F)c1F	-3%	3%	4%	-5%	-1%	21µM*
Cc1ccc(NC(=S)N2CCN(c3ccccc3F)CC2)c(C)c1	-3%	0%	2%	-1%	1%	-17%
CC(C)(C)NC(=O)CCN(/N=C/c1ccc([N+](=O)[O-])o1)C1=NS(=O)(=O)c2ccccc21	-6%	23µM*	2%	13µM*	24%	?
COc1ccccc1C(=O)NC(=O)COC(=O)C1(C)CC1(Cl)Cl (stereo unspecified)	-1%	-2%	1%	-8%	1%	5%
O=C(C[C@@H]1C/C=C/CC[C@@H](Cc2ccc(F)cc2)C(=O)O[C@@H](c2ccccc2)CNC1=O)NCCO	-7%	10%	0%	-1%	1%	7.3µM*
Cc1ccc(Cl)cc1NC(=O)CNC(=O)N1CC(=O)Nc2ccccc21	-1%	-1%	-4%	29µM*	-1%	11%
O=C(Oc1c(CN2CCOCC2)cc(Cl)c2cccnc12)c1ccccc1F	-15%	18µM*	0%	6.5µM*	6%	10µM*
Cc1ccc(C)c(OCC(=O)O/N=C(\N)c2ccccn2)c1	?	10µM*	-2%	-5%	?	?
CCCc1cc(C(=O)Nc2cccc(Cl)c2C)no1	18µM*	-10%	5%	6%	28%	?
